The source of these data is PubChem BioAssay (Tox21).

The nature of test [1]: qHTS assay to identify small molecule agonists of the hypoxia (HIF-1) signaling pathway (AID 1224846; active means well fitted activation curve with a large enough effect in the signal ratio in the repeat runs, not every such curve was filed as active; the % refers to the signal ratio). In short, it runs like this:
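Cell line: CellSensor HRE-bla ME-180; 2,000 cells/well; 0.5% dialyzed FBS; 5 h preincubation; DMSO compound pin transfer; 17 h, 37C, 5% CO2; CCF4-AM added; bla FRET signal scored for activation.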
For orientation: In qHTS, concentration-response curves come from the screen itself.

The nature of test [2]: qHTS assay to identify small molecule agonists of H2AX - cell viability counter screen (AID 1224847; calls by dose curve; further: top concentration of the series differs between compounds; nearly all actives have a fitted effect of over 30% in size). Summed up:
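Compounds tested at 15 concentrations were incubated 3 hr at 37C with wild-type CHO-K1 cells; cellular ATP-based luminescence (CellTiter-Glo) indicated viability.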

The nature of test [3]: qHTS RealTime-Glo MT Cell Viability Assay in HepG2 cells - 24 hour (AID 1224867). Further: nearly all actives have a fitted effect of over 50% in size. In short, it runs like this:
(§1)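 Cells + NanoLuc/prosubstrate dispensed (600 cells/well) → 5 h at 37 C/5% CO2 → compounds in DMSO transferred → 40 h incubation at 37 C, luminescence read at 0, 8, 16, 24, 32, 40 h.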

Test [4] is described as follows: A CellTox Green Cytotoxicity Assay to monitor cytotoxicity in HEK293 cells - 0 hour (AID 1224869). Further: nearly all actives have a fitted effect of over 50% in size. In short, it runs like this:
(§2)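 Nonlytic real-time cytotoxicity: HEK293 + CellTox Green reagent plated, 5 h preincubation, pintool compound addition (23 nL in DMSO), 37 C for 40 h, fluorescence measured at successive time points.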

Test [5] is described as follows: A CellTox Green Cytotoxicity Assay to monitor cytotoxicity in HEK293 cells - 40 hour (AID 1224871). Further: nearly all actives have a fitted effect of over 45% in size. Further: potency means the concentration at half of the fitted maximal effect. Summed up:
as §2

A short description of test [6]: qHTS RealTime-Glo MT Cell Viability Assay in HepG2 cells - 8 hour (AID 1224873). Further: nearly all actives have a fitted effect of over 55% in size. Summed up: (§3)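 HepG2 cells mixed with RealTime-Glo MT reagents (NanoLuc plus cell-permeant prosubstrate) were seeded at 600 cells/well, incubated 5 h at 37 C/5% CO2, then pinned with compounds in DMSO; nonlytic luminescence tracked viability during 40 h treatment.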
Test [7] is described as follows: A CellTox Green Cytotoxicity Assay to monitor cytotoxicity in HepG2 cells - 16 hour (AID 1224876). Further: nearly all actives have a fitted effect of over 45% in size. In short, it runs like this: (§4)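 Read-out is fluorescence of a cyanine dye excluded from live cells that stains DNA of dead HepG2 cells, with signal proportional to cytotoxicity. Plates were read at 0, 8, 16, 24, 32 and 40 h after compound addition.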
Test [8] is described as follows: qHTS RealTime-Glo MT Cell Viability Assay in HepG2 cells - 32 hour (AID 1224877). Further: nearly all actives have a fitted effect of over 55% in size. Summed up: as §1
Test [9] is described as follows: A CellTox Green Cytotoxicity Assay to monitor cytotoxicity in HepG2 cells - 24 hour (AID 1224878). Further: nearly all actives have a fitted effect of over 45% in size. In short, it runs like this:
as §4

A short description of test [10]: qHTS RealTime-Glo MT Cell Viability Assay in HEK293 cells - 0 hour (AID 1224880). Further: top concentration of the series differs between compounds; nearly all actives have a fitted effect of over 45% in size. In short, it runs like this: (§5)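 Cells were seeded together with NanoLuc luciferase and a prosubstrate that viable cells reduce to a luciferase substrate. After a 5 h incubation at 37 C/5% CO2, compounds were added and luminescence was measured repeatedly during 40 h of treatment.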
A short description of test [11]: A CellTox Green Cytotoxicity Assay to monitor cytotoxicity in HEK293 cells - 32 hour (AID 1224881). Further: nearly all actives have a fitted effect of over 40% in size. Summed up: as §2
Test [12] can be described thus: qHTS RealTime-Glo MT Cell Viability Assay in HEK293 cells - 32 hour (AID 1224868). Further: nearly all actives have a fitted effect of over 50% in size. Further: potency means the concentration at half of the fitted maximal effect. In short, it runs like this:
(§6)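 Tox21 10K qHTS, HEK293, 600 cells/well, RealTime-Glo reagent co-dispensed with cells; 5 h preincubation, compound by pintool, 37 C, luminescence at 0–40 h.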

A short description of test [13]: qHTS RealTime-Glo MT Cell Viability Assay in HepG2 cells - 40 hour (AID 1224870). Further: nearly all actives have a fitted effect of over 50% in size. In short, it runs like this: as §3
The nature of test [14]: qHTS RealTime-Glo MT Cell Viability Assay in HEK293 cells - 40 hour (AID 1224874). Further: nearly all actives have a fitted effect of over 50% in size. Further: potency means the concentration at half of the fitted maximal effect. The conditions noted are these: RealTime-Glo luminescence; max response: active compounds read low. In short, it runs like this:
as §5

A short description of test [15]: A CellTox Green Cytotoxicity Assay to monitor cytotoxicity in HEK293 cells - 24 hour (AID 1224875). In short, it runs like this:
as §2

Test [16] is described as follows: A CellTox Green Cytotoxicity Assay to monitor cytotoxicity in HepG2 cells - 40 hour (AID 1224879). Further: nearly all actives have a fitted effect of over 40% in size. Further: potency means the concentration at half of the fitted maximal effect. In short, it runs like this: as §4
Test [17] can be described thus: qHTS RealTime-Glo MT Cell Viability Assay in HEK293 cells - 16 hour (AID 1224872). Summed up: as §6
A short description of test [18]: qHTS assay to identify small molecule antagonists of the estrogen related receptor (ERR) signaling pathway from Tox21 library (AID 1224848). Further: nearly all actives have a fitted effect of over 50% in size. Further: potency means the concentration at half of the fitted maximal effect. In short, it runs like this:
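Screening used an ERR reporter line supplied by NTP, exposed for 18 h at 37 C to library compounds delivered in DMSO. Signal was luciferase luminescence developed with ONE-Glo at room temperature for 30 min.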

A short description of test [19]: qHTS assay to identify small molecule agonists of the estrogen related receptor (ERR) signaling pathway from Tox21 library (AID 1224849; calls by dose curve; further: nearly all actives have a fitted effect of over 15% in size). In short, it runs like this: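 ERR cells, 6 h pre-incubation 37 C/5% CO2; cpd in DMSO pinned; 18 h 37 C; ONE-Glo added, 30 min RT; luminescence read. Agonist mode, qHTS.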

The structures appear in SMILES notation. A number with no mark means an inactive call. Results filed as inconclusive are left out. Calls of active or inactive are those of the source. Unless noted, the call rests on the fitted dose curve; in most records, active means well fitted curve in the direction sought with a large enough effect in the repeat runs; inconclusive means weak or mixed curves; inactive means no such curve, though single readings can be large; an effect the other way counts as inactive or inconclusive.
On the % scale 0 is the no-effect control and ±100 the full control effect.

`CCCc1nn(C)c2c(=O)[nH]c(-c3cc(S(=O)(=O)N4CCN(C)CC4)ccc3OCC)nc12`: the outcome in test [1], in test [2], in test [3], in test [4], in [6] and in test [7] was inactive. Also, the compound was called inactive in [9] and in test [11]. For the same compound, the Potency entry in test [5], in test [8] and in test [10] was “inactive” throughout.

`CC(=O)O[C@@]12CO[C@@H]1C[C@H](O)[C@@]1(C)C(=O)[C@H](O)C3=C(C)[C@@H](OC(=O)[C@H](O)[C@@H](NC(=O)OC(C)(C)C)c4ccccc4)C[C@@](O)([C@@H](OC(=O)c4ccccc4)[C@H]21)C3(C)C`: the result in test [2], in test [3], in [4], in test [6], in test [15] and in [7] was inactive. The call in test [11] was inactive. For the same compound, the Potency was 0.0477 µM (active) in [12], 0.0338 µM (active) in test [14] and 0.006 µM (active) in test [16]. The Potency entry in test [13], in test [5], in [8] and in test [10] was “inactive” throughout.

Regarding `CCCc1ncc(C[n+]2ccccc2C)c(N)n1`, the call in test [2], in test [3], in test [4], in test [6], in test [7] and in [9] was inactive. Besides, the compound was classed as inactive in [11]. The Potency entry in test [12], in test [13], in test [5], in [17], in test [8] and in test [16] was “inactive” throughout. In test [10], the Potency result is “inactive”. The max response in test [14] was 6.68%.

In the case of `CC12CCC(C(=O)C1=O)C2(C)C` (stereo unspecified), the compound was classed as inactive in test [1], in [2], in test [3], in test [4], in [6] and in [15]. Further, the compound was classed as inactive in test [7], in test [9] and in test [11]. Also, the Potency result in test [12], in [13], in test [5], in test [17], in [8] and in test [16] was “inactive” throughout. The max response in test [14] was -1.01%.

Turning to `COc1cc2c(cc1OC)-c1cc3ccc(OC)c(OC)c3c[n+]1CC2`, the call in test [2], in test [19], in [3], in test [4], in test [6] and in test [15] was inactive. The compound was classed as inactive in test [7], in test [9] and in [11]. Moreover, the results for the Potency in test [18], in [12] and in test [14] were 24.6 µM (active), 49.4 µM (active) and 44.1 µM (active), respectively. For the same compound, the Potency result in test [13], in [5], in test [8] and in test [10] was “inactive” each time.

Take `[Ca+2]`: the result in test [1], in test [2], in [3], in test [4], in [6] and in [15] was inactive. Also, the result in [7] and in test [11] was inactive. In addition, the Potency result in [12], in [13], in [5], in [17], in [8] and in test [16] was “inactive” each time. The Potency entry in test [10] is “inactive”. Further, the max response in [14] was 5.91%.

`CCCCOC(=O)CCC(C)=O`: the call in [1], in test [3], in test [4], in [6], in [15] and in test [7] was inactive. The outcome in [9] and in [11] was inactive. The Potency entry in test [12], in [13], in test [5], in [17], in test [8] and in [16] was “inactive” throughout. In addition, the max response in [14] is -4.42%.

On to `O=[N+]([O-])c1ccc(/C=N\O)o1`, for which the compound was called inactive in [1], in [3], in test [4], in [6], in [15] and in test [7]. The outcome in [9] and in [11] was inactive. The Potency result in [12], in test [5], in [17], in [8], in [16] and in test [10] was “inactive” in each case. Moreover, in test [14], the max response is 4.52%.

Take `CC(C)(C)C(=O)c1ccccc1`: the compound was called inactive in test [1], in test [4], in [6], in test [7], in test [9] and in test [11]. The Potency entry in test [12], in test [13], in test [5], in [17] and in [8] was “inactive” throughout. The max response in test [14] was 0.84%.

For `O=S(=O)(O)c1cc(O)c(O)c(S(=O)(=O)O)c1`, the result in test [1], in test [4], in test [6], in test [15], in test [7] and in [9] was inactive. The compound was called inactive in [11]. In addition, the Potency result in [12], in [5], in test [17], in test [8], in [16] and in test [10] was “inactive” in each case. Also, in [14], the max response was 0.173%.

As to `c1ccc(Cc2ccccc2)cc1`, the compound was called inactive in test [1], in test [4], in [6], in test [7] and in test [9]. Besides, the Potency result in test [12], in [13], in test [17], in test [8], in test [16] and in test [10] was “inactive” throughout. Besides, the Potency in test [5] was 34.7 µM (active). The max response in [14] was -0.7%.

For `N[C@H](C(=O)O)[C@@H](O)c1ccc(O)c(O)c1`, the outcome in [1], in test [2], in [3], in test [4], in test [6] and in test [15] was inactive. The compound was called inactive in [7], in test [9] and in test [11]. Besides, the Potency entry in [12], in test [13], in [5], in test [17], in [8] and in test [16] was “inactive” in each case. Besides, in test [10], the Potency entry was “inactive”. In addition, the max response in test [14] is 0.604%.

On to `C[C@@H]1CCC[C@H](C)N1`, for which the result in [2], in test [19], in [4], in test [6], in test [15] and in test [7] was inactive. Moreover, the compound was classed as inactive in test [9] and in test [11]. For the same compound, the Potency entry in test [18], in test [12], in test [13], in test [5], in test [17] and in test [8] was “inactive” in each case. Also, the Potency result in test [16] was “inactive”. Moreover, the max response in test [14] was 0.353%.

Regarding `CC1=CCC(O)(C(C)C)CC1` (stereo unspecified), the result in [2], in test [3], in test [4], in [6], in test [15] and in test [7] was inactive. Moreover, the compound was classed as inactive in test [9] and in test [11]. The Potency result in test [12], in test [13], in test [5], in test [17], in [8] and in [16] was “inactive” in each case. The Potency result in test [10] is “inactive”. Besides, in test [14], the max response was 2.79%.
